Data published in PubChem BioAssay (NCATS).
Inconclusive results are not listed. Active and inactive are the calls of the source. Calls follow the shape of the dose curve; as a rule, active = well fitted inhibition curve with a large enough effect; inconclusive = small, poorly fitted or top-dose-only effect; inactive = flat fitted curve, though single readings scatter.

Key:
Assay in all cases: qHTS profiling for inhibitors of Plasmodium falciparum proliferation (AID 504749); also: nearly all actives have a fitted effect of over 60% in size
CP256 = details: P. falciparum in erythrocytes, SYBR Green DNA, 72 h; series mostly up to 12.8 µM
Procedure, shortened: (§1)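 SYBR Green fluorescence (ex 485 nm, em 535 nm) reports parasite DNA after 72 h compound exposure of infected red cells at 0.3% parasitemia, 2.5% hematocrit; signal normalized to 0.29 uM artemisinin and vehicle wells.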

CP260 = details: P. falciparum in erythrocytes, SYBR Green DNA, 72 h; series mostly up to 12.8 µM
Procedure, shortened: as §1

CP262 = details: P. falciparum in erythrocytes, SYBR Green DNA, 72 h; series mostly up to 12.8 µM
Procedure, shortened: as §1

CP265 = details: P. falciparum in erythrocytes, SYBR Green DNA, 72 h; series mostly up to 12.8 µM
Procedure, shortened: as §1

CP266 = details: P. falciparum in erythrocytes, SYBR Green DNA, 72 h; series mostly up to 28.7 µM
Procedure, shortened: as §1

CP268 = details: P. falciparum in erythrocytes, SYBR Green DNA, 72 h; series mostly up to 12.8 µM
Procedure, shortened: as §1

CP269 = details: P. falciparum in erythrocytes, SYBR Green DNA, 72 h; series mostly up to 12.8 µM
Procedure, shortened: as §1

CP286 = details: P. falciparum in erythrocytes, SYBR Green DNA, 72 h; series mostly up to 12.8 µM
Procedure, shortened: as §1

CP291 = details: P. falciparum in erythrocytes, SYBR Green DNA, 72 h; series mostly up to 12.8 µM
Procedure, shortened: as §1

CP297 = details: P. falciparum in erythrocytes, SYBR Green DNA, 72 h; series mostly up to 12.8 µM
Procedure, shortened: as §1

CP305 = details: P. falciparum in erythrocytes, SYBR Green DNA, 72 h; series mostly up to 12.8 µM
Procedure, shortened: as §1

CP315 = details: P. falciparum in erythrocytes, SYBR Green DNA, 72 h; series mostly up to 12.8 µM
Procedure, shortened: as §1

CP325 = details: P. falciparum in erythrocytes, SYBR Green DNA, 72 h; series mostly up to 12.8 µM
Procedure, shortened: as §1

CP329 = details: P. falciparum in erythrocytes, SYBR Green DNA, 72 h; series mostly up to 12.8 µM
Procedure, shortened: as §1

CP335 = details: P. falciparum in erythrocytes, SYBR Green DNA, 72 h; series mostly up to 12.8 µM
Procedure, shortened: as §1

DFO2036 = details: P. falciparum in erythrocytes, SYBR Green DNA, 72 h; series mostly up to 12.8 µM
Procedure, shortened: as §1

DIV14 = details: P. falciparum in erythrocytes, SYBR Green DNA, 72 h; series mostly up to 12.8 µM
Procedure, shortened: as §1

DIV17 = details: P. falciparum in erythrocytes, SYBR Green DNA, 72 h; series mostly up to 12.8 µM
Procedure, shortened: as §1

DIV30 = details: P. falciparum in erythrocytes, SYBR Green DNA, 72 h; series mostly up to 12.8 µM
Procedure, shortened: as §1

Dd2 = details: P. falciparum in erythrocytes, SYBR Green DNA, 72 h; series mostly up to 12.8 µM
Procedure, shortened: as §1

ECU = details: P. falciparum in erythrocytes, SYBR Green DNA, 72 h; series mostly up to 12.8 µM
Procedure, shortened: as §1

FAB9 = details: P. falciparum in erythrocytes, SYBR Green DNA, 72 h; series mostly up to 12.8 µM
Procedure, shortened: as §1

GB4 = details: P. falciparum in erythrocytes, SYBR Green DNA, 72 h; series mostly up to 12.8 µM
Procedure, shortened: as §1

HB3 = details: P. falciparum in erythrocytes, SYBR Green DNA, 72 h; series mostly up to 12.8 µM
Procedure, shortened: as §1

ICS = details: P. falciparum in erythrocytes, SYBR Green DNA, 72 h; series mostly up to 12.8 µM
Procedure, shortened: as §1

JCK = details: P. falciparum in erythrocytes, SYBR Green DNA, 72 h; series mostly up to 12.8 µM
Procedure, shortened: as §1

N140 = details: P. falciparum in erythrocytes, SYBR Green DNA, 72 h; series mostly up to 12.8 µM
Procedure, shortened: as §1

P93_24 = details: P. falciparum in erythrocytes, SYBR Green DNA, 72 h; series mostly up to 12.8 µM
Procedure, shortened: as §1

P94_40 = details: P. falciparum in erythrocytes, SYBR Green DNA, 72 h; series mostly up to 12.8 µM
Procedure, shortened: as §1

PAD = details: P. falciparum in erythrocytes, SYBR Green DNA, 72 h; series mostly up to 12.8 µM
Procedure, shortened: as §1

PC15 = details: P. falciparum in erythrocytes, SYBR Green DNA, 72 h; series mostly up to 12.8 µM
Procedure, shortened: as §1

PC26 = details: P. falciparum in erythrocytes, SYBR Green DNA, 72 h; series mostly up to 12.8 µM
Procedure, shortened: as §1

PC49 = details: P. falciparum in erythrocytes, SYBR Green DNA, 72 h; series mostly up to 12.8 µM
Procedure, shortened: as §1

SC27B = details: P. falciparum in erythrocytes, SYBR Green DNA, 72 h; series mostly up to 12.8 µM
Procedure, shortened: as §1

TAB109 = details: P. falciparum in erythrocytes, SYBR Green DNA, 72 h; series mostly up to 12.8 µM
Procedure, shortened: as §1

TAB113 = details: P. falciparum in erythrocytes, SYBR Green DNA, 72 h; series mostly up to 12.8 µM
Procedure, shortened: as §1

TAB165 = details: P. falciparum in erythrocytes, SYBR Green DNA, 72 h; series mostly up to 12.8 µM
Procedure, shortened: as §1

W2 = details: P. falciparum in erythrocytes, SYBR Green DNA, 72 h; series mostly up to 12.8 µM
Procedure, shortened: as §1

Measured: Potency

CN[C@@H]1[C@H](O[C@@H]2O[C@H](CO)[C@@H](N)[C@H](O)[C@@H]2O)O[C@H]2C[C@@H](N)[C@@H](O[C@H]3[C@@H](O)[C@H](O)[C@H](N)C[C@@H]3N)O[C@H]2[C@H]1O
inactive: all assays above
